Experimental findings from PubChem BioAssay (EPA / NIEHS) are described below.

Inconclusive results are not listed. Active and inactive are the calls of the source. The calls were made as follows: active = hit-call score of the fitted dose curve at least 0.9, where 1 is the maximum; inconclusive = response in the unintended direction; inactive = score below 0.9.

For assay [1], the target named is human Casein Kinase 1-delta (CK1D), CSNK1D (gene 1453) (UniProt P48730). The assay is described as follows: NVS_ENZ_hCK1D: NovaScreen (NVS) Enzymatic Assay for human Casein Kinase 1-delta (CK1D) (AID 2283148). The method in brief:
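Recombinant human CK1-delta, cell-free; fluorescent substrate with electrophoretic mobility-shift separation of product, read 1 h after dosing. Single 25 uM duplicate screen, then concentration-response up to 50 uM; loss of signal vs DMSO.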

The target in assay [2] is human Caspase 5 (CASP5), CASP5 (gene 838) (UniProt P51878). The assay is described as follows: NVS_ENZ_hCASP5: NovaScreen (NVS) Enzymatic Assay for human Caspase 5 (CASP5) (AID 2283137). In short, it runs like this: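 Caspase 5 enzyme activity, detected as fluorescence signal loss, is measured in a biochemical format using E. coli-expressed protein. Reading occurs 2 hours post-dosing. Screening runs at 25 uM, with confirmed actives titrated to 50 uM maximum.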
human Caspase 5 (CASP5), CASP5 (gene 838), sequence (P51878 whole entry, looked up): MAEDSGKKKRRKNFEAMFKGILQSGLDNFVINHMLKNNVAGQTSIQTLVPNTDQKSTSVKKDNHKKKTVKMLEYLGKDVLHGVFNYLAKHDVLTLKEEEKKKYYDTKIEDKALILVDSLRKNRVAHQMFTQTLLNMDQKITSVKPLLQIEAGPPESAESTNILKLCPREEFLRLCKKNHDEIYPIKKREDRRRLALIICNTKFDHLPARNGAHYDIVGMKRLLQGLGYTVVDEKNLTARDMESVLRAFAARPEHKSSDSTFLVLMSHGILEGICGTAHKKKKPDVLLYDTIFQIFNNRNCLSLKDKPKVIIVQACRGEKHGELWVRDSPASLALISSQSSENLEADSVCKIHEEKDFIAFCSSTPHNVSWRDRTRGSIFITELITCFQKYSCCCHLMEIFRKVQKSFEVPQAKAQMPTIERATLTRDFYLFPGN

Assay [3] deals with human Dual Specificity Protein Phosphatase 3 (DUSP3), DUSP3 (gene 1845) (UniProt P51452). The experiment in a line: NVS_ENZ_hDUSP3: NovaScreen (NVS) Enzymatic Assay for human Dual Specificity Protein Phosphatase 3 (DUSP3) (AID 2283152).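 Also: phosphatase activity of recombinant human DUSP3 on a fluorogenic substrate without cells.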 The method in brief:
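Cell-free fluorescence-intensity enzyme activity assay with recombinant protein and substrate; loss of signal fitted relative to DMSO baseline. Primary screen in duplicate at 25 uM, actives then run in concentration series; measured 0 h after dosing.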

Assay [4] concerns the target human Elastase, ELANE (gene 1991) (UniProt P08246). The assay is described as follows: NVS_ENZ_hElastase: NovaScreen (NVS) Enzymatic Assay for human Elastase (AID 2283153). In short, it runs like this:
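Concentration-response to 50 uM max, run singly for chemicals passing a threshold (e.g., 30% inhibition) in a duplicate 25 uM single-point screen. Neutrophil-derived human elastase, absorbance read-out of enzyme activity at 1.5 h; DMSO baseline.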

For assay [5], the target named is human Beta-secretase (BACE), BACE1 (gene 23621) (UniProt P56817). The assay is described as follows: NVS_ENZ_hBACE: NovaScreen (NVS) Enzymatic Assay for human Beta-secretase (BACE) (AID 2283140).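 Also: hits are inhibitors that reduce fluorescent substrate signal versus DMSO.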 In short, it runs like this: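 Enzyme activity of SF9-produced BACE1 is measured cell-free by fluorescence, 1 hour post dosing, normalised to DMSO. Screening used 25 uM in duplicate, with concentration-response follow-up for actives.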
human Beta-secretase (BACE), BACE1 (gene 23621), sequence (P56817 whole entry, looked up): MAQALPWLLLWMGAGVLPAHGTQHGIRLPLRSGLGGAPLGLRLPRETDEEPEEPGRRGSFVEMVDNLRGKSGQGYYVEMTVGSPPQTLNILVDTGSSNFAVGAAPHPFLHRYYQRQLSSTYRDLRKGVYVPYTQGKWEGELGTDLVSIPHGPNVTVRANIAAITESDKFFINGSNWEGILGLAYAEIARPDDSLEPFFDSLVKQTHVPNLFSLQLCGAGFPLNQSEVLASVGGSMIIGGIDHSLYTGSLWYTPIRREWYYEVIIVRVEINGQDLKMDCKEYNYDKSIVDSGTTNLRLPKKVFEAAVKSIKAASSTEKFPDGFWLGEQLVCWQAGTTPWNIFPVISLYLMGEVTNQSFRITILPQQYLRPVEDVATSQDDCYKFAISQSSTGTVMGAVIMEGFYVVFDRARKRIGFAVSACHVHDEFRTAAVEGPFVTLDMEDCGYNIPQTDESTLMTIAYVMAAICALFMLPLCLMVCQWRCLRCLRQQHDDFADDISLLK

In assay [6] the target is human Ephrin type-A Receptor 1 (EphA1), EPHA1 (gene 2041) (UniProt P21709). The experiment in a line: NVS_ENZ_hEphA1: NovaScreen (NVS) Enzymatic Assay for human Ephrin type-A Receptor 1 (EphA1) (AID 2283158).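 Also: activity is signal loss versus DMSO meaning EphA1 kinase inhibition.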 The method in brief:
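Recombinant kinase, fluorescent substrate, mobility-shift separation, fluorescence read at 1 h. Single-point duplicates at 25 uM; hits (e.g., ≥30% inhibition) run singleton concentration-response, max 50 uM. DMSO = negative control/baseline.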

Assay [7] concerns the target human Caspase 2 (CASP2), CASP2 (gene 835) (UniProt P42575). The experiment in a line: NVS_ENZ_hCASP2: NovaScreen (NVS) Enzymatic Assay for human Caspase 2 (CASP2) (AID 2283135). In short, it runs like this: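 Single-point duplicate testing at 25 uM preceded concentration series topping at 50 uM. Activity of the recombinant E. coli-derived protease was followed by fluorescent substrate cleavage 1 h post-dosing, relative to DMSO.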

Assay [8] deals with human AKT serine/threonine Kinase 1 (AKT1), AKT1 (gene 207) (UniProt P31749). The experiment in a line: NVS_ENZ_hAKT1: NovaScreen (NVS) Enzymatic Assay for human AKT serine/threonine Kinase 1 (AKT1) (AID 2283138). In short, it runs like this: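 A biochemical assay with recombinant enzyme and specific substrate, read by fluorescence intensity with mobility-shift separation 1 hour after dosing. Actives from 25 uM duplicate screening were titrated up to 50 uM against DMSO baseline.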
human AKT serine/threonine Kinase 1 (AKT1), AKT1 (gene 207), sequence (P31749 whole entry, looked up): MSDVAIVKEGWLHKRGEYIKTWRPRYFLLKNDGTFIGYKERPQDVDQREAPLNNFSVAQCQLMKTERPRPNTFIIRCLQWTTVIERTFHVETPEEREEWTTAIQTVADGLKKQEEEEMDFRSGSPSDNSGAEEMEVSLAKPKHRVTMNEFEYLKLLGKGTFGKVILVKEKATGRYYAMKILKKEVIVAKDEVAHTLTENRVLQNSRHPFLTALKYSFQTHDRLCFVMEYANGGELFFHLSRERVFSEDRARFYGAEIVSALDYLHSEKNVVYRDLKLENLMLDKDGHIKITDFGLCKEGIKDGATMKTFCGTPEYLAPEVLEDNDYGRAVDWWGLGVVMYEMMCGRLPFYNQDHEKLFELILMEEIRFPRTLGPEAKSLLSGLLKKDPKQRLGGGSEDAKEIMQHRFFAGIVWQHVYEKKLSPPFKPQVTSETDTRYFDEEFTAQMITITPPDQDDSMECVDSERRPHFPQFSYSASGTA

The target of assay [9] is human Ephrin type-A Receptor 2 (EphA2), EPHA2 (gene 1969) (UniProt P29317). The experiment in a line: NVS_ENZ_hEphA2: NovaScreen (NVS) Enzymatic Assay for human Ephrin type-A Receptor 2 (EphA2) (AID 2283155). In short, it runs like this: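 Enzyme activity of recombinant EphA2 read by fluorescence after mobility-shift separation, 1 h after dosing. Chemicals first tested at 25 uM (duplicate); those passing threshold run as concentration series, top 50 uM, single replicate, relative to DMSO.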

Assay [10] concerns the target human Acetylcholinesterase (AChE), ACHE (gene 43) (UniProt P22303). The assay is described as follows: NVS_ENZ_hAChE: NovaScreen (NVS) Enzymatic Assay for human Acetylcholinesterase (AChE) (AID 2283129). The method in brief: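 Actives from a duplicate single-point screen (25 uM) were followed up in concentration series. Enzyme activity read by absorbance (colorimetric) 0.33 hour after dosing, cell-free, normalized to DMSO, with loss of signal scored.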

For assay [11], the target named is human Esterase Plasma (ES), BCHE (gene 590) (UniProt P06276). The experiment in a line: NVS_ENZ_hES: NovaScreen (NVS) Enzymatic Assay for human Esterase Plasma (ES) (AID 2283157). The method in brief: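 Primary single-concentration screen at 25 uM in duplicate, then concentration-response to a 50 uM top dose. Human plasma esterase activity detected colorimetrically after 0.25 h incubation, with DMSO as baseline.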
human Esterase Plasma (ES), BCHE (gene 590), sequence (P06276 whole entry, looked up): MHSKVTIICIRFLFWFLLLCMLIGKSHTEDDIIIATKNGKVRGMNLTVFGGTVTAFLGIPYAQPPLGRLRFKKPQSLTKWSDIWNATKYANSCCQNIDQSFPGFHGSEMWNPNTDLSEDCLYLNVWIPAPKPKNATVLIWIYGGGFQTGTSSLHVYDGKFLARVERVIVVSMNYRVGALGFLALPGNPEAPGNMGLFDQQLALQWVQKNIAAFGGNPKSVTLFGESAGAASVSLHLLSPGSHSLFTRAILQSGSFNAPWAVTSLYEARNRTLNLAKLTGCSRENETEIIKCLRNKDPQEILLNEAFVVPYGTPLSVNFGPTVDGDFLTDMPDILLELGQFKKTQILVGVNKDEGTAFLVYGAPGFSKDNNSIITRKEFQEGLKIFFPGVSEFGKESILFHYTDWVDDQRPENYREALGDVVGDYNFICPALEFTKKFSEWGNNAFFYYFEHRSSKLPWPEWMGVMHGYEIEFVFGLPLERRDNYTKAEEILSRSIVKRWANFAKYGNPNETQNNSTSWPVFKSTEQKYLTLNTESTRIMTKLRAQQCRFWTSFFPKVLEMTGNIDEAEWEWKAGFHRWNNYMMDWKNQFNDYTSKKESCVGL

Assay [12] deals with human Colony Stimulating Factor 1 Receptor (CSF1R), CSF1R (gene 1436) (UniProt P07333). The experiment in a line: NVS_ENZ_hCSF1R: NovaScreen (NVS) Enzymatic Assay for human Colony Stimulating Factor 1 Receptor (CSF1R) (AID 2283150). In short, it runs like this:
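Compounds screened in duplicate at 25 uM, then concentration-response (top 50 uM) for those passing threshold such as 30% inhibition; recombinant CSF1R activity measured 1 h post-dosing via fluorescent substrate/product mobility-shift separation, loss of signal versus DMSO.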

Assay [13] deals with human Aurora Kinase A - serine/threonine-protein Kinase 6 (AurA), AURKA (gene 6790) (UniProt O14965). The experiment in a line: NVS_ENZ_hAurA: NovaScreen (NVS) Enzymatic Assay for human Aurora Kinase A - serine/threonine-protein Kinase 6 (AurA) (AID 2283142). The method in brief: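 Recombinant human AurA activity read by fluorescence after mobility-shift separation of product from substrate; 1 hour incubation. Chemicals first run in duplicate at 25 uM, then concentration series to 50 uM if over threshold; fitted relative to DMSO.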

A further assay concerns the target CDK2 (gene 1017) (UniProt P24941). The experiment in a line: NVS_ENZ_hCDK2: NovaScreen (NVS) Enzymatic Assay for human Cyclin-Cependent Kinase 2 (CDK2) (AID 2283144). In short, it runs like this: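 Compounds screened in duplicate at 25 uM, then in singleton concentration-response to a maximum of 50 uM, against recombinant CDK2; kinase activity read 1 hr after dosing by fluorescence with mobility-shift separation of substrate and product.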

Assay [14] deals with human Epidermal Growth Factor Receptor (EGFR), EGFR (gene 1956) (UniProt P00533). The experiment in a line: NVS_ENZ_hEGFR: NovaScreen (NVS) Enzymatic Assay for human Epidermal Growth Factor Receptor (EGFR) (AID 2283151). In short, it runs like this:
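Cell-free kinase assay, fluorescence plus electrophoretic mobility shift separating substrate and product, read 1 hour after dosing; loss of signal vs DMSO. Duplicate screen at 25 uM, then concentration-response to 50 uM.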

Another assay has as its system rat CYP2B1, gene 24300. The experiment in a line: NVS_ADME_rCYP2B1: NovaScreen (NVS) CYP450-related Enzyme Activity (ADME) Assay for rat CYP2B1 (AID 2283117). The method in brief: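 Cell-free fluorescence enzyme assay, recombinant rat CYP2B1, 0.75 h after dosing. Single-concentration duplicates at 10 uM preceded concentration series (max 20 uM) for actives; acetonitrile as negative-control baseline.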

A further assay deals with rat CYP3A1, gene 25642. The assay is described as follows: NVS_ADME_rCYP3A1: NovaScreen (NVS) CYP450-related Enzyme Activity (ADME) Assay for rat CYP3A1 (AID 2283126). In short, it runs like this: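 Compounds went first at 10 uM duplicate, then to series with 20 uM maximum. Fluorescence from substrate turnover by the recombinant enzyme was measured 0.5 h post-dosing, inhibition scored against acetonitrile vehicle.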

The target in assay [15] is rat CYP3A2, Cyp3a2 (gene 266682) (UniProt P05183). The experiment in a line: NVS_ADME_rCYP3A2: NovaScreen (NVS) CYP450-related Enzyme Activity (ADME) Assay for rat CYP3A2 (AID 2283128). The method in brief:
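Fluorescence readout of extracted rat CYP3A2 activity 0.5 h post-dose, acetonitrile as negative control. Single-point testing in duplicate at 10 uM, followed by concentration series to a 20 uM maximum for actives.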

Assay [16] has as its target human AMP-activated Protein Kinase, alpha 1 (AMPKa1), PRKAA1 (gene 5562) (UniProt Q13131). The experiment in a line: NVS_ENZ_hAMPKa1: NovaScreen (NVS) Enzymatic Assay for human AMP-activated Protein Kinase, alpha 1 (AMPKa1) (AID 2283130). The method in brief: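 Compounds were screened in duplicate at 25 uM, and those reaching ~30% inhibition were titrated up to 50 uM. The enzyme was recombinant human AMPKα1, and kinase turnover was read by fluorescence/mobility shift 1 h post-dosing as loss of signal versus DMSO.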

In assay [17] the target is human AKT serine/threonine Kinase 2 (AKT2), AKT2 (gene 208) (UniProt P31751). The assay is described as follows: NVS_ENZ_hAKT2: NovaScreen (NVS) Enzymatic Assay for human AKT serine/threonine Kinase 2 (AKT2) (AID 2283141). In short, it runs like this:
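Cell-free fluorescence/electrophoretic mobility shift readout of recombinant human AKT2 activity, 1 h after chemical dosing. Duplicate primary screen at 25 uM, then singleton concentration-response up to 50 uM; loss of signal versus DMSO baseline.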

human Ephrin type-A Receptor 1 (EphA1), EPHA1 (gene 2041), sequence (P21709 whole entry, looked up): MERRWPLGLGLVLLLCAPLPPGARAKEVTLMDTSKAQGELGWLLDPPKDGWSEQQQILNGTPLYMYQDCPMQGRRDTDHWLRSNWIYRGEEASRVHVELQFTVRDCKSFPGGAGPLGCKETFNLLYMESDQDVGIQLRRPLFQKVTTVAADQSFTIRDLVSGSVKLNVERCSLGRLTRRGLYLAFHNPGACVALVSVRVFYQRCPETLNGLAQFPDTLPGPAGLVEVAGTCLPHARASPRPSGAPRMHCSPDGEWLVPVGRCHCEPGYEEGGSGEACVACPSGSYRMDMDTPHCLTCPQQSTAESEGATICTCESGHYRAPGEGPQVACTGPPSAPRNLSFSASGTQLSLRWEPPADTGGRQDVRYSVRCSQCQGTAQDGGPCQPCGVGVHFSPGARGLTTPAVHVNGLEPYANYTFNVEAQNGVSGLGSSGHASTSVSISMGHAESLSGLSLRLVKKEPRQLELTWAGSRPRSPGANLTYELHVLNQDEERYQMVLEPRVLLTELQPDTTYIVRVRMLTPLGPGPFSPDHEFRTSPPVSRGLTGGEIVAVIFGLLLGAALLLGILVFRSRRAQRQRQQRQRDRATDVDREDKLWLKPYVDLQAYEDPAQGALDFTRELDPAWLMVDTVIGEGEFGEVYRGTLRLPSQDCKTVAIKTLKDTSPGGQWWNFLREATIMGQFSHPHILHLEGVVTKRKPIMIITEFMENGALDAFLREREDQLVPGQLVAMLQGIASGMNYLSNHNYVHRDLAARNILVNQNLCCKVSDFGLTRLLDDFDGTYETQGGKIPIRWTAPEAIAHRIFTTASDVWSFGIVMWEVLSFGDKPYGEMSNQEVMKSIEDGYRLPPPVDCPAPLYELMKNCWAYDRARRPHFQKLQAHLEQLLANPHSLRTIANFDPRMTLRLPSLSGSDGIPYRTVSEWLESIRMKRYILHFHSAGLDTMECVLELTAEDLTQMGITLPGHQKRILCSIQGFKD
human Caspase 2 (CASP2), CASP2 (gene 835), sequence (P42575 whole entry, looked up): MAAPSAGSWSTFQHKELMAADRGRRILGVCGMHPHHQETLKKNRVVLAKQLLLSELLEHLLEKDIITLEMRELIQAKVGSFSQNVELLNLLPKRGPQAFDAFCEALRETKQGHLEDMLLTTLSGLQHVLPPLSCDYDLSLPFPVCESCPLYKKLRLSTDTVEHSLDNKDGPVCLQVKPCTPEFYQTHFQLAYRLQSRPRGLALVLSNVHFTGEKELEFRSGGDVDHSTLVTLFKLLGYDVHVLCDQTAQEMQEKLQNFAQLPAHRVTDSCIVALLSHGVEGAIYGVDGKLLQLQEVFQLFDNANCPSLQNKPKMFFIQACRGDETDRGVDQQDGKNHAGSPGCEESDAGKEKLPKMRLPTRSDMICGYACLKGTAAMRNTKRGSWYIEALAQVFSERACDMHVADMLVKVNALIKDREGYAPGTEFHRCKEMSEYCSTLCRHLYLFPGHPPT
human Colony Stimulating Factor 1 Receptor (CSF1R), CSF1R (gene 1436), sequence (P07333 whole entry, looked up): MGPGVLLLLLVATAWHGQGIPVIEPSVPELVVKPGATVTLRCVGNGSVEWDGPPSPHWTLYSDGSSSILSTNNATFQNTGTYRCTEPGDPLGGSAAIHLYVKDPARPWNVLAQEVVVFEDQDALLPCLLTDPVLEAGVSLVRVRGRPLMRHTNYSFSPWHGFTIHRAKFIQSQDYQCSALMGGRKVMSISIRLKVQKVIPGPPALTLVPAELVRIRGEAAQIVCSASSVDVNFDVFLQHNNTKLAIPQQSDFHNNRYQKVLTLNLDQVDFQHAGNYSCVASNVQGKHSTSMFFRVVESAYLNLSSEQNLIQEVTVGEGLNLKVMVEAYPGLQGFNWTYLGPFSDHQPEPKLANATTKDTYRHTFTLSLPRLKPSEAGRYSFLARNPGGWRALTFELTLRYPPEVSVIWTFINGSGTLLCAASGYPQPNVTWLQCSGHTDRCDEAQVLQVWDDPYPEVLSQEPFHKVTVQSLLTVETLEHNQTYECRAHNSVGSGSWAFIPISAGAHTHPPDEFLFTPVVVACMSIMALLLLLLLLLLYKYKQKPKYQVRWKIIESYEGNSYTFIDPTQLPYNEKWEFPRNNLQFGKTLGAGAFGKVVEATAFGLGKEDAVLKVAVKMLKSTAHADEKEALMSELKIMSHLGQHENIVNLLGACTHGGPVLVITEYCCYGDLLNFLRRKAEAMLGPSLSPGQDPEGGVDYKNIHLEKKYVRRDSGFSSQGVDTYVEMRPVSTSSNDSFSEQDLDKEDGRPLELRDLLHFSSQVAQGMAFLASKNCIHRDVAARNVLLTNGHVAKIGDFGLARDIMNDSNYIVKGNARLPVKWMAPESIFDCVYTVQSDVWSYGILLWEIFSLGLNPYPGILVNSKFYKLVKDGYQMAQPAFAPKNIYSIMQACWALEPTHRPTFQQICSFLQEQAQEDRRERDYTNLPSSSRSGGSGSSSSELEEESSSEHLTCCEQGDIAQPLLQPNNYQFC
human Dual Specificity Protein Phosphatase 3 (DUSP3), DUSP3 (gene 1845), sequence (P51452 whole entry, looked up): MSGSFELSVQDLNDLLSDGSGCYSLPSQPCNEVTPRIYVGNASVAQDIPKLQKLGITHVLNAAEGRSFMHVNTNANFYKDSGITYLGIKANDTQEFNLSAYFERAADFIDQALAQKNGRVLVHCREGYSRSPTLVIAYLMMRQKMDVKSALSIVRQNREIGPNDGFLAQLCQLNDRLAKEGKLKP
human Casein Kinase 1-delta (CK1D), CSNK1D (gene 1453), sequence (P48730 whole entry, looked up): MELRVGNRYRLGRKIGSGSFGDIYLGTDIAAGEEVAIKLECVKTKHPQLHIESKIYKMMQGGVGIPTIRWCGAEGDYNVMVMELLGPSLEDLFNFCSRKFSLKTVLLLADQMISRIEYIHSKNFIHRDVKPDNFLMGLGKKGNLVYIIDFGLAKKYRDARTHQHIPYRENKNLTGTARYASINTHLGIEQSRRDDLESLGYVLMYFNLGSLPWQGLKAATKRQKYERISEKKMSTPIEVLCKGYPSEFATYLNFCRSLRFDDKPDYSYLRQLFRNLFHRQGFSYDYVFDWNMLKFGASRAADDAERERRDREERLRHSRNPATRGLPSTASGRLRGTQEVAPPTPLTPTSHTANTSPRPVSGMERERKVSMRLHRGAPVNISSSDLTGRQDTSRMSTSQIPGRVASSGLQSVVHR

Take `O=[N+]([O-])c1ccccc1`: the outcome in assay [1] was inactive.

Usually AC50 stands for the concentration at which the activity in the assay is half-maximal. `CCOP(=S)(S)OCC`: the compound was called inactive in [2]. The concentration at half-maximal activity (AC50) in [3] was 19.9 µM (active).

Turning to `c1ccc(OP(Oc2ccccc2)Oc2ccccc2)cc1`, in assay [1], the compound was called inactive. For the same compound, the AC50 in [4] was 37 µM (active).

In the case of `CCCN(CCC)c1c([N+](=O)[O-])cc(C(C)C)cc1[N+](=O)[O-]`, in assay [5], the call was inactive.

`CC(C)Nc1ccc(Nc2ccccc2)cc1`: the AC50 in [3] was 2.71 µM (active). Besides, in assay [6], the compound was classed as inactive.

For `CC(Cl)(Cl)C(=O)O`, the call in [7] and in [6] was inactive.

Take `CCOP(=S)(OCC)SCSCC`: the call in assay [7] and in assay [8] was inactive.

For `O=P(Oc1ccccc1)(Oc1ccccc1)Oc1ccccc1`, the call in assay [9] was inactive.

For `CCCCN(CCCC)SN(C)C(=O)Oc1cccc2c1OC(C)(C)C2`, the AC50 in [10] was 1.31 µM (active). The outcome in assay [7] and in assay [11] was inactive.

On to `CCOS(=O)(=O)OCC`, for which the compound was called inactive in [1].

In the case of `CCOP(=S)(OCC)SCn1nnc2ccccc2c1=O`, the AC50 in [3] was 19.6 µM (active).

In the case of `CCNc1nc(Cl)nc(NC(C)(C)C)n1`, in [11], the result was inactive.

For the compound `Nc1ccc2ccccc2c1`, in assay [11], the AC50 is 13.7 µM (active).

On to `CCC(C)(C)c1ccc(O)cc1`, for which the compound was called inactive in [12].

With `CC(C)(C)OOC(C)(C)C`, the compound was classed as inactive (in assay [8]; in [13]; with CDK2 (gene 1017); in [12]; in [14]; in assay [6]).

As to `Cc1cccc(N)c1`, the result in [8] was inactive.

Turning to `Cc1ccc2c(c1N)C(=O)c1ccccc1C2=O`, the AC50 in assay [2] is 6.72 µM (active); in [6], 19.2 µM (active).

Regarding `CO/N=C(/C(=O)OC)c1ccccc1COc1ccccc1C`, in the assay on rat CYP2B1, gene 24300, the call was inactive. For the same compound, the half-maximal activity concentration (AC50) with rat CYP3A1, gene 25642 was 6.96 µM (active); in assay [15] it was 6.28 µM (active).

Consider `O=c1ssc(Cl)c1Cl`, for which, in the assay with rat CYP2B1, gene 24300, the compound was classed as inactive. The AC50 in assay [3] was 6.98 µM (active).

On to `Nc1ccc(Cl)cc1`, for which the call in assay [6] was inactive.

In the case of `CSC(C)(C)C=NO`, the call in assay [16] and in [12] was inactive.

On to `CC(C)(C)c1ccc(O)cc1`, for which the outcome in assay [17] was inactive.

Consider `COCCOCCO`, for which the call in [7] was inactive.

For `Cc1ccc([N+](=O)[O-])cc1C`, the call in [9] was inactive.

In the case of `ClC1=C(Cl)C2(Cl)C3C(Cl)C(Cl)CC3C1(Cl)C2(Cl)Cl` (configuration not stated), the call in [14] was inactive.

In the case of `NNC(N)=S`, the call in [5] was inactive.

For the compound `O=P(OCC(Br)CBr)(OCC(Br)CBr)OCC(Br)CBr` (configuration not stated), the AC50 in assay [5] was 14.3 µM (active).

Regarding `CCOP(=S)(OCC)SCSc1ccc(Cl)cc1`, the AC50 in [3] is 17.3 µM (active).

Turning to `c1ccc2c(c1)Nc1ccccc1S2`, the call in [4] was inactive.

In the case of `Cc1ccc(O)cc1C`, the result in assay [1] and in [14] was inactive.

For the compound `O=P1(N(CCCl)CCCl)NCCCO1` (configuration not stated), the result in assay [16], in assay [14] and in [11] was inactive.

As to `CCOP(=S)(Oc1ccc([N+](=O)[O-])cc1)c1ccccc1` (configuration not stated), in [8], the compound was classed as inactive.
